Test [1] has as its target ALK tyrosine kinase receptor (Homo sapiens) (UniProt Q9UM73). To be noted: at 10 µM.
The target of test [2] is T1, Activin receptor type-1B (Homo sapiens) (UniProt P36896).
T1 sequence (whole entry): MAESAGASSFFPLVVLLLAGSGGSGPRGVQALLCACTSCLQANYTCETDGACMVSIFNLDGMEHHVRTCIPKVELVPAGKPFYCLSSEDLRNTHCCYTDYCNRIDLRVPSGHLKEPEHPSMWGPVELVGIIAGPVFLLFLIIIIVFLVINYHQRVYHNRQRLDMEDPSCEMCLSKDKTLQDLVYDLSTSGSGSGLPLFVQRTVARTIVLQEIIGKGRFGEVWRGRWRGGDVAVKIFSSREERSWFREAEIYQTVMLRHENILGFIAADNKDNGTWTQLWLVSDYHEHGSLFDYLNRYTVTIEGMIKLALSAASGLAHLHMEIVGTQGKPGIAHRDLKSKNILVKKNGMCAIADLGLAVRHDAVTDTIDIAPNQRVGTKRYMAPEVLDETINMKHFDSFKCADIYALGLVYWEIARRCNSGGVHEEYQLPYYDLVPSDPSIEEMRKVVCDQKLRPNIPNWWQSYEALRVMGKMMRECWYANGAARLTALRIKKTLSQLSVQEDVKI
To be noted: at 1 µM.

Test [3] addresses T1, Activin receptor type-1B (Homo sapiens). Particulars: at 10 µM.
Test [4] concerns the target T2, AMP-activated protein kinase (AMPK) alpha-1/beta-1/gamma-1 (Homo sapiens) (UniProt P54619+Q9Y478+Q13131). Particulars: at 1 µM.
Test [5] has as its target T2, AMP-activated protein kinase (AMPK) alpha-1/beta-1/gamma-1 (Homo sapiens). Particulars: at 10 µM.
Test [6] deals with T3, AMP-activated protein kinase, AMPK (Homo sapiens) (UniProt P54646+O43741+P54619+Q9UGJ0+Q9Y478+Q13131+Q9UGI9). To be noted: at 1 µM.
For test [7], the target named is T3, AMP-activated protein kinase, AMPK (Homo sapiens). Particulars: at 10 µM.
Test [8] concerns the target T4, NUAK family SNF1-like kinase 1 (Homo sapiens) (UniProt O60285).
T4 sequence (whole entry): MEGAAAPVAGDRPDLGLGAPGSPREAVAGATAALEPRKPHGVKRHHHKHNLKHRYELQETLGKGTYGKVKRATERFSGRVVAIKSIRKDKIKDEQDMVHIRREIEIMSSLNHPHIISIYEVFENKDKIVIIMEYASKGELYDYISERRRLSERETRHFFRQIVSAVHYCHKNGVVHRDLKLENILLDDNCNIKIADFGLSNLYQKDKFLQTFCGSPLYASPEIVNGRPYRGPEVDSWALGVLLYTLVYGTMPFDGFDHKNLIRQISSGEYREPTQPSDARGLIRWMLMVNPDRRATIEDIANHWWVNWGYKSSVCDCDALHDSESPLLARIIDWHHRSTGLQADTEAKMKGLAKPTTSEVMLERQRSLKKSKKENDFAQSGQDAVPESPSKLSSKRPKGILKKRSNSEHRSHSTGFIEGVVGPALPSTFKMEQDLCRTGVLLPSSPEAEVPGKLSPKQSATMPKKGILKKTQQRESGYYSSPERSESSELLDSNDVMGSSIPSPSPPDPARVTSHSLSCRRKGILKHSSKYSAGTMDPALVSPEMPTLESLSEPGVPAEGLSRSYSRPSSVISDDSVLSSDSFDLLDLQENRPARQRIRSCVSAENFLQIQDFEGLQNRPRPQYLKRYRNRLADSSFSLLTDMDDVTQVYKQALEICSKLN
Particulars: at 1 µM.

For test [9], the target named is T4, NUAK family SNF1-like kinase 1 (Homo sapiens). Particulars: at 10 µM.
Test [10] concerns the target Platelet-derived growth factor receptor alpha (Homo sapiens) (UniProt P16234). Particulars: at 1 µM.
For test [11] the target is unchanged. To be noted: at 10 µM.
In test [12] the target is Platelet-derived growth factor receptor beta (Homo sapiens) (UniProt P09619). To be noted: at 1 µM.
The target is the same in test [13]. Particulars: at 10 µM.
Test [14] concerns the target RAC-gamma serine/threonine-protein kinase (Homo sapiens) (UniProt Q9Y243). To be noted: at 1 µM.
The target is the same in test [15]. To be noted: at 10 µM.
Test [16] addresses T5, Mitogen-activated protein kinase kinase kinase 5 (Homo sapiens) (UniProt Q99683).
T5 sequence (whole entry): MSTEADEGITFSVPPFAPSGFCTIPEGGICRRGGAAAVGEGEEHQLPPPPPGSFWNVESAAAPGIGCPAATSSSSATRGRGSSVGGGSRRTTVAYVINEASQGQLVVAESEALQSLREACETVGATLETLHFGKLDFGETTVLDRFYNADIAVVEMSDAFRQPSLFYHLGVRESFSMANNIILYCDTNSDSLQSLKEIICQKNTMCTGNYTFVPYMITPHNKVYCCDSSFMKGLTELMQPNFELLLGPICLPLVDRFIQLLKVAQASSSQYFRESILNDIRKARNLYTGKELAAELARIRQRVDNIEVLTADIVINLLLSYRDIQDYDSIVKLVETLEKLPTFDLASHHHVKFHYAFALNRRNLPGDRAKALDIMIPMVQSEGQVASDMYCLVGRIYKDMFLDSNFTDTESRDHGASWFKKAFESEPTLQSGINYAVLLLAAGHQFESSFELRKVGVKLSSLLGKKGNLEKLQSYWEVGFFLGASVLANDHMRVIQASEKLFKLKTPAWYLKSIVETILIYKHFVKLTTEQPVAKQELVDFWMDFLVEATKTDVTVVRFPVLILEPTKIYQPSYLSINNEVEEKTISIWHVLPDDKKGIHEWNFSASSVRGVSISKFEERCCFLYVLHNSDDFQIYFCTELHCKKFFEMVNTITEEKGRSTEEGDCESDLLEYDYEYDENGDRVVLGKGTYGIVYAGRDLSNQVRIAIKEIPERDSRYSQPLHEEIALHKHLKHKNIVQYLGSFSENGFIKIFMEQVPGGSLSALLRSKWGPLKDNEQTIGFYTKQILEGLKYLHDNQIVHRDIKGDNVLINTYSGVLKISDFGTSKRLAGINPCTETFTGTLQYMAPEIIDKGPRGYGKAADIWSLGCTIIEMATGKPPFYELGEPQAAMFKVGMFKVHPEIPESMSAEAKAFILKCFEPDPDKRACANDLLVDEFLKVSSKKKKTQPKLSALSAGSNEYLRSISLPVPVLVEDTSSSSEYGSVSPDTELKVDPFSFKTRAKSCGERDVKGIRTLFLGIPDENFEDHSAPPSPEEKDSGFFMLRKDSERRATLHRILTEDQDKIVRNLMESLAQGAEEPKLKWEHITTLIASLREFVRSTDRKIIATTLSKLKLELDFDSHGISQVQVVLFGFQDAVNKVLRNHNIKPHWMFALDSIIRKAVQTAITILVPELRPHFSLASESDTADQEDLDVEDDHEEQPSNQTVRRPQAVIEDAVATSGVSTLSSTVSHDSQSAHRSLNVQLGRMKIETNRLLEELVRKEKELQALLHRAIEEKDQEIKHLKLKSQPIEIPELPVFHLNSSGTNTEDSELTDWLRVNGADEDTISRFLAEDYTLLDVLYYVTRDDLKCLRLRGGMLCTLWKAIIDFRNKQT
Particulars: at 1 µM.

Test [17] deals with cAMP-dependent protein kinase catalytic subunit alpha (Homo sapiens) (UniProt P17612). Particulars: at 1 µM.
Test [18] has the same target. Particulars: at 10 µM.
Test [19] addresses T6, 3-phosphoinositide-dependent protein kinase 1 (Homo sapiens) (UniProt O15530).
T6 sequence (whole entry): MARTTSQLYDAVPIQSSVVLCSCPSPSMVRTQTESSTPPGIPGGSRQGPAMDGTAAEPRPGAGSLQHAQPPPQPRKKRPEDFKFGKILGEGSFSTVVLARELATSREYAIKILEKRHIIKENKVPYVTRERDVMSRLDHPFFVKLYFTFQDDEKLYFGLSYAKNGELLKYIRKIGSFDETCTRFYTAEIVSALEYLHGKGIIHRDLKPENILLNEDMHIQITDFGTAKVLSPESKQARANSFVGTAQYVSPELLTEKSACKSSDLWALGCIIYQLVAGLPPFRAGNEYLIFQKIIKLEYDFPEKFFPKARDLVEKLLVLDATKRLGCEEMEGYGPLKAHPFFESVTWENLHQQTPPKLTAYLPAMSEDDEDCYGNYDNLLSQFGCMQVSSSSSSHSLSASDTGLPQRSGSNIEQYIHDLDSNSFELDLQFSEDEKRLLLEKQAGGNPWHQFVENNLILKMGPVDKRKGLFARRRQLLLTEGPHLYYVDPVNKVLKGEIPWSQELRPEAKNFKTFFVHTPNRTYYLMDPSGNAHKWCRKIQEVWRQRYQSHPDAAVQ
Particulars: at 1 µM.

Test [20] addresses T6, 3-phosphoinositide-dependent protein kinase 1 (Homo sapiens). Particulars: at 10 µM.

Drawing on ChEMBL document CHEMBL2218924, “A broad activity screen in support of a chemogenomic map for kinase signalling research and drug discovery” (Biochem J, 2013), this text covers residual activity for eight molecules.

Platelet-derived growth factor receptor beta (Homo sapiens), sequence (P09619 whole entry): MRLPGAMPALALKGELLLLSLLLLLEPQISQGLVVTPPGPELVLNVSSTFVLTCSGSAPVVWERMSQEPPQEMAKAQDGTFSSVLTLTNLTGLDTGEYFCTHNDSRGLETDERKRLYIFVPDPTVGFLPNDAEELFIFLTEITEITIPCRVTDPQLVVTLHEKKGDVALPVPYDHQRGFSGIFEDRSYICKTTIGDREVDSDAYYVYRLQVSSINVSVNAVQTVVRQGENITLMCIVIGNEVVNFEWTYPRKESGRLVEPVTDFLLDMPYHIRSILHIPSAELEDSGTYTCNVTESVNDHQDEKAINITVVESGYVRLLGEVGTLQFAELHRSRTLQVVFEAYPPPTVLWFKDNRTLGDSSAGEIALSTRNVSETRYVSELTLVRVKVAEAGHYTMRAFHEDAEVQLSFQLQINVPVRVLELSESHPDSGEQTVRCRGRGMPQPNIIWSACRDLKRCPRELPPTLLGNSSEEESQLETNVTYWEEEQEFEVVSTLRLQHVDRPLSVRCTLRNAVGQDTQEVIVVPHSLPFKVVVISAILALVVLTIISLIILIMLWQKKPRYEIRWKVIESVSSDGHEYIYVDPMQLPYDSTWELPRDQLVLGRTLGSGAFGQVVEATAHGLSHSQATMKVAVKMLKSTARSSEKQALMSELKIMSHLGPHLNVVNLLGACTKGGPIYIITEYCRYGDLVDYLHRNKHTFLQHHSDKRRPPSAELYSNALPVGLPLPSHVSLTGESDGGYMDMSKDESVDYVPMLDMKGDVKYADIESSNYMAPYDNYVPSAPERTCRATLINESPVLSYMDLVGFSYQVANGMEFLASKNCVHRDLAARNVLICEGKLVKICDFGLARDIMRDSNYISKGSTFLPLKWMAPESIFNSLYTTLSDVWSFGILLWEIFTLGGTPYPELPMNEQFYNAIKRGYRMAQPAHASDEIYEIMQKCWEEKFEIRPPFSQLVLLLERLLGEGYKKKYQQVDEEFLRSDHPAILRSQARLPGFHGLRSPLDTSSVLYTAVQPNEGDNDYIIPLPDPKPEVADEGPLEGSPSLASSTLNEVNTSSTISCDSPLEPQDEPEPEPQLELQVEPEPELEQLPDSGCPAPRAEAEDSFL
T2 sequence (P54619 whole entry): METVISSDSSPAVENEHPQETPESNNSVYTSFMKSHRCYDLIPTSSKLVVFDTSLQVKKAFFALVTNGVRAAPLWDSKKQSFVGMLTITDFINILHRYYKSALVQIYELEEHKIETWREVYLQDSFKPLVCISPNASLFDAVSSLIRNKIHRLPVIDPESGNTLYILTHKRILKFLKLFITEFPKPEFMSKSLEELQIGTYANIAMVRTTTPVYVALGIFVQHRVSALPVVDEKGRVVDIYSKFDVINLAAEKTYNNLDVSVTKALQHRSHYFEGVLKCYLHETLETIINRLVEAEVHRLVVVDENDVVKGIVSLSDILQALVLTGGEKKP
T2 sequence (Q13131 whole entry partner): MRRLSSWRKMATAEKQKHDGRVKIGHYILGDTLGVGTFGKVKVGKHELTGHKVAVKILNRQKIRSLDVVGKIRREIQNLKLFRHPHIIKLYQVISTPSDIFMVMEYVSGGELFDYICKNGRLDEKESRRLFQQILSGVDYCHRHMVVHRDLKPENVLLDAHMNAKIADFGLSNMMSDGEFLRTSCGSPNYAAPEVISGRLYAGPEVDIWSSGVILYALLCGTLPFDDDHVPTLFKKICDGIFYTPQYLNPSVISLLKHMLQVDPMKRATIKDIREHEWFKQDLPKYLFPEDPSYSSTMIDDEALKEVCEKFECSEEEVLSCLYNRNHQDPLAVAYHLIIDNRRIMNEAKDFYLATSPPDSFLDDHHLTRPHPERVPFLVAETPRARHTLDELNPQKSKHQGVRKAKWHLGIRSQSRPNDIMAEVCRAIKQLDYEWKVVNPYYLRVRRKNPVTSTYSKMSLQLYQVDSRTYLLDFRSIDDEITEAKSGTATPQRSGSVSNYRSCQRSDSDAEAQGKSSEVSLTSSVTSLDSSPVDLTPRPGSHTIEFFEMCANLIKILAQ
T2 sequence (Q9Y478 2-270 partner limits assumed): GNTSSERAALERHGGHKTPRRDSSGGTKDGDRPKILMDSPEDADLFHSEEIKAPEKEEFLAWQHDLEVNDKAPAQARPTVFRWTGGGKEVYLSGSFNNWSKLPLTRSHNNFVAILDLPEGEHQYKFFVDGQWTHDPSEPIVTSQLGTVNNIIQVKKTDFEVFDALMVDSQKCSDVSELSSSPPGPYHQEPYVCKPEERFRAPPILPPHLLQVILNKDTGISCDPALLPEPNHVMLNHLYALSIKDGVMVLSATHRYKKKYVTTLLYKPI
RAC-gamma serine/threonine-protein kinase (Homo sapiens), sequence (Q9Y243 whole entry): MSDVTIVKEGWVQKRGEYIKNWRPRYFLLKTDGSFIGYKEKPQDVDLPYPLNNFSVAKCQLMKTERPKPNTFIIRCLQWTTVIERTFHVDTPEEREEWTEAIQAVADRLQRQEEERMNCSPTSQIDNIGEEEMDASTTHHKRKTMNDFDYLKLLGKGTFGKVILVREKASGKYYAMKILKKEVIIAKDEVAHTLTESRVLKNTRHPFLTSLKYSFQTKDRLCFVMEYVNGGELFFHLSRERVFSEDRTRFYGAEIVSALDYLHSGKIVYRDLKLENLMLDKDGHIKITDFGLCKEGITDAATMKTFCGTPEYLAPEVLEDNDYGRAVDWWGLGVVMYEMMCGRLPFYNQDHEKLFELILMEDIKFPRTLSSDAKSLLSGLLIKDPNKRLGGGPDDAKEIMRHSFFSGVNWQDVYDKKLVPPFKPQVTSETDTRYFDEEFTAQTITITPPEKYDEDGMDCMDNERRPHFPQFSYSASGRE
Platelet-derived growth factor receptor alpha (Homo sapiens), sequence (P16234 whole entry): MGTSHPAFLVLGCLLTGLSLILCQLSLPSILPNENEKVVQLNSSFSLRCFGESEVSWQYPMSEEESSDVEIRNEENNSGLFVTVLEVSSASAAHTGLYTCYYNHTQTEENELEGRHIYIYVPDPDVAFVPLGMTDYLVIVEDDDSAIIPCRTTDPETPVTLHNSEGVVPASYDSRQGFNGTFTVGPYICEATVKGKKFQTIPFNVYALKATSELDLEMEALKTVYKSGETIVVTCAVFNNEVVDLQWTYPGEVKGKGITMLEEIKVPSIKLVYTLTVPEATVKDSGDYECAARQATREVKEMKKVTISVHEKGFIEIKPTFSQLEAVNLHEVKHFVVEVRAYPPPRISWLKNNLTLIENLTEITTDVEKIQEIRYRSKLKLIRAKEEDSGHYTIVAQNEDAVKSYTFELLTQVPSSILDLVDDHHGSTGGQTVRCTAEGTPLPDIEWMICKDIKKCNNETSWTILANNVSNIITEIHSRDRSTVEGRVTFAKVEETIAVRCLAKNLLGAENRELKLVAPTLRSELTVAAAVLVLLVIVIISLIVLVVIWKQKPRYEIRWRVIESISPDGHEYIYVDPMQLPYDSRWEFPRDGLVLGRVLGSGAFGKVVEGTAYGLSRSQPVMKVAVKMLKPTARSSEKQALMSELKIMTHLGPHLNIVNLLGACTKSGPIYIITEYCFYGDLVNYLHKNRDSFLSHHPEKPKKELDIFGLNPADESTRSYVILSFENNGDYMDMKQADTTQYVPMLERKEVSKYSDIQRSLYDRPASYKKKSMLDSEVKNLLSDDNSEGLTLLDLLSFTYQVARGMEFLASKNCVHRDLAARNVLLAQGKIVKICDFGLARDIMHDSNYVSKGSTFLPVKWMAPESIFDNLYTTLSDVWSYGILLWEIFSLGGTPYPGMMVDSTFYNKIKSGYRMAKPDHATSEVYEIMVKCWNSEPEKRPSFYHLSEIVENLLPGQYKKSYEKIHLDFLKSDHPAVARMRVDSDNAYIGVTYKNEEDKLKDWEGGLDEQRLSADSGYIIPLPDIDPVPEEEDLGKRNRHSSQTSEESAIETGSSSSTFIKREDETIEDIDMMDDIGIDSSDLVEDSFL

As for `CN(C)S(=O)(=O)c1ccc2c(c1)/C(=C/c1cc3c([nH]1)CCCC3)C(=O)N2`, the residual activity in test [1] was 29%; in [2] it was 111%; in test [3], 56%; in [4], 43%; in test [5] it was 29%; in test [6], 45%. For the same molecule, the residual activity was found to be 37% in [7]; 10% in test [8]; 3% in [9]; 33% in test [10]; 29% in [11]; 80% in test [12]. Moreover, the results for the residual activity in test [13], in [14] and in test [15] were 90%, 92% and 88%, respectively.

Regarding `CCOc1nc(NC(=O)Cc2cc(OC)ccc2OC)cc(N)c1C#N`, the residual activity in [1] was found to be 69%.

On to `Fc1ccc(-c2nc3n(c2-c2ccncc2)CCS3)cc1`, for which the residual activity in test [1] is 94%; in test [2] it was 100%; in test [3] it was 29%; in test [9], 90%; in test [16], 96%; in test [12], 123%. The residual activity in test [13] is 128%; in [17], 94%; in test [18], 84%.

In the case of `O=C(O)/C=C/c1cc(Br)c(Br)c(Br)c1Br`, the residual activity was found to be 87% in test [1]; 85% in test [3]; 101% in [4]; 56% in test [5]; 94% in test [6]; 76% in test [7]. In addition, the residual activity in [8] worked out at 102%; in test [9] it was 94%; in [16] it was 98%; in test [10], 100%; in [11], 103%; in test [19], 107%. Besides, the residual activity in [20] came to 99%; in [17] it was 96%; in test [18], 71%; in [14] it was 105%; in [15], 61%.

As for `CCCCc1c(-c2ccc(OC)cc2)[nH]c2nccnc12`, the residual activity in test [1] worked out at 31%; in test [2], 81%; in test [3], 39%; in [4], 82%; in test [6] it was 74%; in test [7], 92%. The residual activity came out at 15% in test [8]; 22% in [9]; 105% in test [10]; 111% in [11]; 104% in test [12]; 105% in test [13]. For the same molecule, the residual activity is 70% in test [19], 65% in [20], 86% in [17] and 119% in test [14].

As to `CN([C@@H](Cc1ccc(OS(=O)(=O)c2cccc3cnccc23)cc1)C(=O)N1CCN(c2ccccc2)CC1)S(=O)(=O)c1cccc2cnccc12`, the residual activity in test [1] was determined as 57%; in test [3], 86%; in [7], 86%; in test [16] it was 115%; in test [13], 98%; in test [15], 60%.

As to `O=C1Cc2c([nH]c3ccc(Br)cc23)-c2ccccc2N1`, the residual activity in test [1] was found to be 56%; in test [3], 72%; in test [4] it was 75%; in test [5] it was 44%; in test [8], 13%; in test [9] it was 2%. Also, the figures for the residual activity in test [17] and in [18] were 89% and 94%, respectively.

Turning to `CCCCc1c(-c2ccc(O)cc2)[nH]c2nccnc12`, the residual activity in [1] stood at 37%; in test [2], 88%; in test [3], 34%; in test [4] it was 85%; in test [5] it was 71%; in test [6] it was 75%. The residual activity in test [7] worked out at 67%; in test [8], 12%; in test [9] it was 16%; in [16], 93%; in test [19], 60%; in test [20], 31%.
